Assay [1] can be described thus: circadian clock period modulators, cell-based, LOPAC library, luminescence reporter (AID 2774; call rule not given here;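 further: values are relative to mean of DMSO wells on each plate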). The note with it: circadian reporter cells, at 7 µM, actives lie on both sides.
A short description of assay [2]: hESC survival regulators, cell-based (AID 493140; call rule not given here;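 further: cells exposed to compounds for four days before counting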). The note with it: human embryonic stem cell survival screen; stronger effect = higher value.
The test system of assay [3] is Hepatitis C virus NS3 helicase. The experiment in a line: HCV NS3 helicase inhibitors, primary screen, biochemical, fluorescence polarization, LOPAC1280 library (AID 687035; in the data active means inhibition above about 37%). The note with it: Purified HCV NS3 helicase, Cy5-dT15 ssDNA binding fluorescence polarization; stronger effect = higher value; concentration not given here.
Assay [4] can be described thus: Cy5 fluorescence quenching or enhancement artefacts, artefact control for HCV NS3 helicase inhibitor project, biochemical, LOPAC1280 (AID 687037; call rule not given here). The note with it: Cy5-DNA-NS3h complex fluorescence interference counterscreen.
In assay [5] the target is NAD(+) hydrolase SARM1 (Homo sapiens) (UniProt Q6SZW1). The experiment in a line: SARM1 TIR NADase inhibitors, cell lysate, NAD-Glo luminescence (AID 1508614;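 active means compound whose remaining NAD level is above about 45 nM, limit read from the data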). The note with it: SAM-TIR HEK293T lysate NADase, at 1 µM, stronger effect = higher value.
Assay [6] is described as follows: growth inhibition of DIPG glioma cells, dose response, cell-based, SU-DIPG-IV, MIPE4.0, CellTiter-Glo, qHTS (AID 1347063; cut-off not given, nearly all actives have AC50 up to about 30 µM;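 further: compound exposure lasted 48 hours before the viability readout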). The note with it: SU-DIPG-IV viability, CellTiter-Glo ATP luminescence.
Assay [7] can be described thus: growth inhibition of DIPG glioma cells, dose response, cell-based, SU-DIPG-XIII, MIPE5.0, CellTiter-Glo, qHTS (AID 1347064; cut-off not given, nearly all actives have AC50 up to about 23 µM;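 on AC50: cells exposed to compound for 48 hours before the viability read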). The note with it: SU-DIPG-XIII viability, CellTiter-Glo ATP luminescence.
A short description of assay [8]: JHH-DIPG-1 glioma cell viability, MIPE5.0 library, CellTiter-Glo luminescence, qHTS (AID 1347067).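 Further: cells exposed to compound for 48 hours before readout.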 The note with it: JHH-DIPG-1 glioma viability, CellTiter-Glo ATP luminescence.
A short description of assay [9]: modifiers of HSF1 nuclear foci, imaging, Selleck Cancer Library (AID 1347162; in the data active means plate-normalised HSF1 focus index below about 0.46). The note with it: human cells, at 10 µM; SSMD: measured here: HSF1 foci SSMD mean; cell count: measured here: cell number; plate-normalised HSF1 focus index: stronger effect = lower value.
Assay [10] can be described thus: phospholipid biosynthesis inhibitors in animal cells, primary screen, cell-based, LOPAC library, screen 4 (AID 1347384; call rule not given here). The note with it: phospholipid biosynthesis inhibition screen, at 10 µM.

SMILES strings stand for the structures. Inconclusive results are not listed. Activity calls are given as the source filed them. Unless noted, cut-off not given; nearly all actives show AC50 up to about 26 µM. Where a SMILES comes first, the peptide text is derived from it. [ ]: non-standard residue; d: D form. The star is where a group is joined. Sta = CC(C)C[C@H](N)[C@@H](O)CC(=O)O; Isovaleryl = CC(C)CC(=O)*

Sequence of NAD(+) hydrolase SARM1 (Homo sapiens) (Q6SZW1 whole entry, looked up): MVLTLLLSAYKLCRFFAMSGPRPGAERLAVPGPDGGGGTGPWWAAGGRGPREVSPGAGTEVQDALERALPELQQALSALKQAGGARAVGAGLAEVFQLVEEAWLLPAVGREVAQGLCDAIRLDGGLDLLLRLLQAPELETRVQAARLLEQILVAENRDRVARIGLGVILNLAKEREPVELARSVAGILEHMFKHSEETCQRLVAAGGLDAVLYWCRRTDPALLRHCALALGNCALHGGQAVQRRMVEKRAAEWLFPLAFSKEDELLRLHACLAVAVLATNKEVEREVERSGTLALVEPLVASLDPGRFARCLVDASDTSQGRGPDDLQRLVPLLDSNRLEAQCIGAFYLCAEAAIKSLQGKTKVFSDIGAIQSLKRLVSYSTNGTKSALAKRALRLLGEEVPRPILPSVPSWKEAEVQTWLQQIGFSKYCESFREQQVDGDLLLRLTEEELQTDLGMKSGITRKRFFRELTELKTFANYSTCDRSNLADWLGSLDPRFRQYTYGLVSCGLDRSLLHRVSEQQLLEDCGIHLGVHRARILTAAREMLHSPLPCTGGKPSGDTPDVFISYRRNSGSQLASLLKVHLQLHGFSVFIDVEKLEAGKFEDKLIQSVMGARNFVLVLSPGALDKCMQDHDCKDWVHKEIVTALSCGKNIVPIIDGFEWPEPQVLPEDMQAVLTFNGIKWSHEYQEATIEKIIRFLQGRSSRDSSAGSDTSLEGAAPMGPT

Regarding `CCCCCCCCCCCCCCCC(=O)NCCO`, in [1], the period change was 0.19 h (inactive). The survival in assay [2] is 109 (inactive). For the same molecule, the inhibition in [3] is -7% (inactive). The fluorescence ratio (interference) in assay [4] was 1 (inactive). Also, the remaining NAD in assay [5] was 10 nM (inactive).
Turning to `Nc1ccn(C2CO[C@H](CO)O2)c(=O)n1` (some centres not stated), the molecule was called inactive in [6], in assay [7] and in assay [8].
With `Cc1oc(=O)oc1CN1CCN(c2cc3c(cc2F)c(=O)c(C(=O)O)c2n3C(C)S2)CC1` (configuration not stated), the molecule was called inactive in assay [6], in [7] and in [8]. Moreover, in assay [5], the remaining NAD was 10 nM (inactive).
For the molecule `CC(C)CC(=O)N[C@H](C(=O)N[C@H](C(=O)N[C@@H](CC(C)C)[C@@H](O)CC(=O)N[C@@H](C)C(=O)N[C@@H](CC(C)C)[C@@H](O)CC(=O)O)C(C)C)C(C)C` (Isovaleryl-VV[Sta]A[Sta]-OH), the call in assay [6], in assay [7] and in assay [8] was inactive.
As for `CCN(CC)CCNC(=O)c1c(C)[nH]c(/C=C2\C(=O)Nc3ccc(F)cc32)c1C`, in [6], the AC50 is 9.59 µM (active). For the same molecule, in assay [7], the AC50 is 7.42 µM (active). The concentration at half-maximal activity (AC50) in assay [8] is 3.72 µM (active). In assay [9], the SSMD was -0.842, the cell count stood at 6750 and the plate-normalised HSF1 focus index is 0.967 (inactive). Besides, in assay [10], the molecule was classed as inactive.
For the molecule `Cc1[nH]c(=O)c(C#N)cc1-c1ccc2nccn2c1`, in assay [3], the inhibition was -1% (inactive). In addition, the fluorescence ratio (interference) in assay [4] is 1 (inactive). The molecule was classed as inactive in [6], in assay [8] and in [10].
On to `CSCC[C@H](NC(=O)[C@H](Cc1c[nH]c2ccccc12)NC(=O)CCNC(=O)OC(C)(C)C)C(=O)N[C@@H](CC(=O)O)C(=O)N[C@@H](Cc1ccccc1)C(N)=O`, for which the outcome in assay [6], in assay [7] and in assay [8] was inactive. Also, the remaining NAD in assay [5] is 10 nM (inactive).
For `CNCCC(Oc1ccccc1OC)c1ccccc1` (configuration not stated), in assay [1], the period change is -0.31 h (inactive). Also, the survival in [2] was 0.917 (inactive). Also, the inhibition in assay [3] is -6% (inactive). Also, in assay [4], the fluorescence ratio (interference) was 0.9 (inactive). Besides, the result in [10] was inactive.
As to `CS(=O)(=O)CCNCc1ccc(-c2ccc3ncnc(Nc4ccc(OCc5cccc(F)c5)c(Cl)c4)c3c2)o1`, the concentration at half-maximal activity (AC50) in assay [6] is 11.8 µM (active); in assay [7], 18.6 µM (active); in assay [8] it was 20.9 µM (active).
As for `CCC1=C[C@@H]2CN(C1)Cc1c([nH]c3ccccc13)[C@@](C(=O)OC)(c1cc3c(cc1OC)N(C)[C@H]1[C@@](O)(C(=O)OC)[C@H](OC(C)=O)[C@]4(CC)C=CCN5CC[C@]31[C@@H]54)C2`, the AC50 in assay [7] was 2.29 µM (active). For the same molecule, the AC50 in assay [8] is 0.144 µM (active). For the same molecule, in assay [9], the SSMD is 1.19, the cell count is 6320 and the plate-normalised HSF1 focus index is 1.08 (inactive).
As to `NCCCC(N)(C(=O)O)C(F)F` (configuration not stated), the period change in assay [1] is -0.04 h (inactive). The inhibition in assay [3] was -3% (inactive). Moreover, the fluorescence ratio (interference) in assay [4] was 1 (inactive). Also, the molecule was called inactive in assay [6], in assay [7], in [8] and in [10].
Consider `N[C@@H](Cc1c[nH]c2ccc(O)cc12)C(=O)O`, for which, in [1], the period change was -0.25 h (inactive). In addition, the inhibition in assay [3] was -3% (inactive). The fluorescence ratio (interference) in assay [4] was 1 (inactive). The call in [6], in [7], in assay [8] and in [10] was inactive.
In the case of `O=[N+]([O-])c1cncn1CCN1CCOCC1`, the outcome in assay [7] and in assay [8] was inactive.
For `COc1ccc2cccc(CCNC(C)=O)c2c1`, the call in assay [6], in assay [7], in assay [8] and in [10] was inactive.
Regarding `Cc1cc(=O)c2c(O)c3c(O)cc(=O)c4c3c3c(cc(O)c1c23)C(C)(C)C=4O`, the AC50 in [6] was 0.469 µM (active).
`Clc1ccc(C(Cn2ccnc2)OCc2c(Cl)cccc2Cl)c(Cl)c1` (configuration not stated): in [2], the survival is 13.2 (inactive). Besides, the half-maximal activity concentration (AC50) in [7] was 20.9 µM (active).
As to `C=CC(=O)Nc1cc2c(Nc3ccc(F)c(Cl)c3)ncnc2cc1OCCCN1CCOCC1`, the results for the half-maximal activity concentration (AC50) in assay [6], in assay [7] and in assay [8] were 5.9 µM (active), 9.34 µM (active) and 9.34 µM (active), respectively.
Regarding `CC(C)(C)C(=O)Oc1ccc(S(=O)(=O)Nc2ccccc2C(=O)NCC(=O)O)cc1`, the inhibition in assay [3] was -5% (inactive). In assay [4], the fluorescence ratio (interference) is 0.9 (inactive). Moreover, the result in [7] and in assay [10] was inactive.
Turning to `CC(C(=O)O)c1ccc2c(c1)CC(=O)c1ccccc1S2` (configuration not stated), the molecule was classed as inactive in assay [7].
As for `CN(C)C(=O)COC(=O)Cc1ccc(OC(=O)c2ccc(N=C(N)N)cc2)cc1`, the outcome in [7] and in [8] was inactive.
For `COCCCN1CCC(NC(=O)c2cc(Cl)c(N)c3c2OCC3)CC1`, the outcome in assay [8] was inactive.
Take `Cc1nnc(C(=O)NC(C)(C)c2nc(C(=O)NCc3ccc(F)cc3)c(O)c(=O)n2C)o1`: in [6], the molecule was called inactive.
Take `Cc1cc2c(cc1CC(=O)c1sccc1S(=O)(=O)Nc1onc(C)c1Cl)OCO2`: in [8], the AC50 was 26.3 µM (active).
`CNC(=O)c1ccccc1Sc1ccc2c(/C=C/c3ccccn3)n[nH]c2c1`: the half-maximal activity concentration (AC50) in assay [7] is 1.48 µM (active). The AC50 in [8] is 5.25 µM (active). Besides, in [9], the SSMD turned out to be 5.16, the cell count was 7390 and the plate-normalised HSF1 focus index is 1.18 (inactive).
Regarding `NC(=O)c1ncn([C@@H]2O[C@H](CO)[C@@H](O)[C@H]2O)c1N`, the molecule was classed as inactive in assay [7] and in [8]. For the same molecule, the remaining NAD in assay [5] was 10 nM (inactive).
Take `O=P(O)(O)C(O)(Cn1ccnc1)P(=O)(O)O`: the molecule was classed as inactive in assay [7] and in assay [8].
`CC1(C)CCC(C)(C)c2cc(NC(=O)c3ccc(C(=O)O)cc3)ccc21`: the molecule was classed as inactive in assay [7] and in assay [8].
Take `N=C(N)c1ccc2cc(OC(=O)c3ccc(N=C(N)N)cc3)ccc2c1`: the molecule was classed as inactive in assay [6], in assay [7] and in [8].
`C[C@]12CCC(=O)C=C1[C@@H]1C[C@@H]1[C@H]1[C@@H]3[C@@H]4C[C@@H]4[C@@]4(CCC(=O)O4)[C@@]3(C)CC[C@@H]12`: the molecule was called inactive in [7] and in [8]. Besides, in assay [5], the remaining NAD is 10 nM (inactive).
For `O=c1cc(O)c(Cl)c[nH]1`, the molecule was classed as inactive in assay [7] and in [8].
Turning to `c1cnc2cc3c(cc2n1)C1CNCC3C1`, the call in assay [6], in assay [7] and in [10] was inactive.
In the case of `CC(C)OC(=O)OCOP(=O)(CO[C@H](C)Cn1cnc2c(N)ncnc21)OCOC(=O)OC(C)C`, the outcome in assay [6] was inactive.
As to `O=C(Nc1ccc(S(=O)(=O)N2CCOCC2)cc1)c1cc(Cl)ccc1NS(=O)(=O)c1ccc(Cl)s1`, the result in assay [8] was inactive.
As to `COc1ccc(-c2ccc3cc(C(=O)O)ccc3c2)cc1C12CC3CC(CC(C3)C1)C2`, in [6], the result was inactive. Besides, in [5], the remaining NAD was 10 nM (inactive).
For `CC(=O)OCC(=O)[C@@]12N=C(C)O[C@@H]1C[C@H]1[C@@H]3CCC4=CC(=O)C=C[C@]4(C)[C@H]3[C@@H](O)C[C@@]12C`, in assay [7], the call was inactive. In [5], the remaining NAD was 10 nM (inactive).
Turning to `CCCCc1oc2ccc(NS(C)(=O)=O)cc2c1C(=O)c1ccc(OCCCN(CCCC)CCCC)cc1`, the concentration at half-maximal activity (AC50) is 7.43 µM (active) in [6], 11.8 µM (active) in [7] and 10.5 µM (active) in assay [8].
`COC(c1ccccc1)(c1ccccc1)[C@H](Oc1nc(C)cc(C)n1)C(=O)O`: the outcome in [6] and in assay [8] was inactive.
Consider `Cc1ccccc1C(=O)Nc1ccc(C(=O)N2CCCC(O)c3cc(Cl)ccc32)c(C)c1` (configuration not stated), for which the molecule was called inactive in assay [6] and in [8].
For the molecule `Cc1ccc(C(=O)c2cc(O)c(O)c([N+](=O)[O-])c2)cc1`, the molecule was classed as inactive in assay [7] and in assay [8].
`N#Cc1c(N(CC(=O)O)CC(=O)O)sc(C(=O)O)c1CC(=O)O`: the call in assay [7] and in assay [8] was inactive.
Consider `Clc1ccc(C(Cn2ccnc2)OCc2ccc(Sc3ccccc3)cc2)c(Cl)c1` (configuration not stated), for which the AC50 in assay [6] was 16.6 µM (active); in assay [7], 20.9 µM (active).
Take `CC(=O)N[C@H]1[C@H]([C@H](O)[C@H](O)CO)OC(C(=O)O)=C[C@@H]1N=C(N)N`: the result in assay [6] was inactive.
Turning to `CCOC(=O)c1c(C)n(C)c2ccc(O)cc12`, in [6], the call was inactive.
Turning to `CC(C)C[C@H](NC(=O)[C@H](CCc1ccccc1)NC(=O)CN1CCOCC1)C(=O)N[C@@H](Cc1ccccc1)C(=O)N[C@@H](CC(C)C)C(=O)[C@@]1(C)CO1`, the AC50 in assay [6] is 0.0235 µM (active); in assay [7] it was 0.00742 µM (active); in assay [8], 0.0105 µM (active).

(Values after PubChem BioAssay.)
